HT1080NT lethal – kills 2HG-producing HT-1080-NT fibrosarcoma cells; Potency, µM (doses to about 46.1 µM), hits mostly cytotoxic; HT-1080-NT fibrosarcoma viability, CellTiter-Glo ATP luminescence, 48 h; AID 686970; 1.6% of 360,000 active;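 note: NT is the 2HG producing partner of a matched IDH1 knockdown line; nearly all actives have a fitted effect of over 55% in size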
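Viability of the 2HG-overproducing fibrosarcoma line after 48 hours of compound exposure at 37 degrees C was determined by luminescence with CellTiter-Glo, and concentration-effect curves were then fitted and categorized.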
TGFb inhibitor – TGF-b pathway inhibition | HepG2 CAGA-GFP TGF-b/SMAD3 reporter, GFP fluorescence, 18 h; TGF-beta stimulated, 500 pg/mL final | Potency, µM (highest dose often 46.1 µM), actives largely listed as inhibitors | 1.2% of 410,000 active | AID 588855; note: nearly all actives have a fitted effect of over 65% in size
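Read-out: total well GFP (ex488/em500-530) summed from mean per-cell fluorescence. Cells: HEPG2 CAGA-GFP, 1% FBS DMEM, 18 h at 37 degrees C with 500 pg/mL final TGF-beta. Unstimulated wells served as the full-inhibition control; stimulated DMSO wells = 0%.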
Giardia killer – kills Giardia lamblia | Giardia lamblia trophozoite viability | 0.15% of 340,000 active | activity change, % at 7.66 µM, hits read low | AID 540267; in the data active = activity change below about -80%; inconclusive = between about -30% and that limit;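 note: parasites exposed to compound for two days anaerobically before the ATP read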
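Trophozoite viability was measured as ATP-dependent luminescence, read 15-30 min after reagent addition. Before that, parasites at 100 cells/well were exposed to compounds for 48 h, anaerobically, at 37 deg C.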
HepG2 tox – kills HepG2 cells in TGF-b inhibitor counter-screen | HepG2 CAGA-GFP viability, ATP luminescence, 18 h | Potency, µM (highest dose often 46.1 µM), usual class: cytotoxic | 0.76% of 410,000 active | AID 588856
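CellTiter-Glo luminescence gave cytotoxicity after 18 hours at 37 degrees C. The cells were HepG2 CAGA-GFP in 1% FBS DMEM, stimulated with 500 pg/mL TGF-beta after compound addition. %Activity was normalised to no-cell wells (complete cell-killing) and DMSO (no toxicity), and curves were fitted and classified.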
IL-1B inflam inh – blocks inflammasome-driven IL-1 beta release | THP-1 LPS/ATP IL-1B secretion, AlphaLISA, 16 h; stronger effect = lower value | activity change, % at 57.5 µM | 4.7% of 360,000 active; in the data active = activity change below about -50%; inconclusive = mostly about -30% to -49%
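Secreted IL-1B measured by AlphaLISA bead assay after 16 h compound exposure of THP-1 cells; compounds (final up to 57.5 uM) added 1 h before LPS (250 ng/mL) and ATP (1.25 mM) stimulation; lower signal means less secretion.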
HT1080 IDH1KD tx – toxicity to HT-1080 IDH1 knockdown cells (counter line); HT-1080 IDH1 knockdown viability, ATP luminescence, 48 h; Potency, µM (doses to about 46.1 µM), most hits filed as cytotoxic; 2% of 360,000 active
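Luminescent ATP read-out (CellTiter-Glo, 10 min at room temperature) after 48 h compound exposure at 37 °C gave viability of IDH1-knockdown HT-1080 cells. Activity was normalised to DMSO and cell-free wells, then fitted as concentration-response curves.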
Numbers stand for hits; . = inactive; ? = inconclusive; / = no result shown; [ ] = another dose, or the depositor's remark. An excerpt weighted towards active compounds, which were near 6.5% of everything screened. Unless noted, calls come from the whole dose curve; as a rule, active = well fitted curve in the direction sought with a large enough effect; inconclusive = small, poorly fitted or top-dose-only effect, or another doubt; inactive = no such curve, though single readings can be large; an effect the other way counts as inactive or inconclusive.

SMILES | HT1080NT lethal | TGFb inhibitor | Giardia killer | HepG2 tox | IL-1B inflam inh | HT1080 IDH1KD tx
CCn1c(/C=C/c2ccccc2)nc2ccccc21 | ? | . | ? | . | . | ?
CCn1c(=O)n(CC)c2cc(S(=O)(=O)N3CCc4ccccc43)ccc21 | 10µM | . | . | . | . | ?
CC(=O)c1c(C)[nH]c(C(=O)OCC(=O)NNC(=O)c2ccc([N+](=O)[O-])cc2)c1C | . | . | . | . | . | .
Cc1ccc([C@@H]2CC=C(C(=O)O)CN2S(=O)(=O)c2ccccc2C)cc1 | . | . | . | . | . | .
CN1c2ccccc2Oc2nnc(Cl)cc21 | . | . | . | . | -51.8 | .
CCN(CC)CCCN(C(=O)c1cccc(C)c1)c1nc(-c2ccc(OC)cc2)cs1 | . | ? | . | . | -50.4 | ?
O=C1c2ccccc2NC(c2ccc(-c3ccc(Br)cc3)o2)N1O (stereo unspecified) | 7.94µM | ? | . | . | . | 11.2µM
COc1cccc(/C=C/C(=O)c2ccc(NS(=O)(=O)c3ccc(C)cc3)cc2)c1 | ? | ? | . | . | -99 | ?
COc1ccccc1NC(=S)N(Cc1cccs1)C1CCCC1 | . | ? | ? | . | -63 | .
O=C(CSc1nnc(NC(=O)C2CC(=O)N(c3ccccc3)C2)s1)NCC1CCCO1 (stereo unspecified) | . | ? | . | . | . | .
S=C(Nc1ccc(Cl)cc1)c1nc2ccccc2s1 | ? | . | . | . | . | .
Oc1ccc(C[C@H]2CN([C@@H](Cc3ccc(O)cc3)CN3CCC[C@@H]3CN3C(=S)NC[C@@H]3Cc3ccccc3)C(=S)N2CCc2ccccc2)cc1 | ? | ? | / | . | ? | ?
O=C(CSc1nnc(-c2ccncc2)o1)c1cccc([N+](=O)[O-])c1 | . | . | . | . | -51.3 | ?
CC(C)C[C@H](N)c1nnc(SCc2ccc(Cl)cc2Cl)o1 | / | ? | / | . | / | /
Cc1ccc(-c2nnc(NCc3ccccc3)c3ccccc23)cc1 | . | . | . | . | -84 | .
Cc1ccc(O)c(NC(=O)c2cc([N+](=O)[O-])ccc2Cl)c1 | . | . | . | . | -97.3 | ?
C/C=C/c1ccc(O)c(OC)c1 | . | . | . | . | . | .
Cc1c(Cc2ccccc2)c(NCCN(C)C)n2c(nc3ccccc32)c1C#N | . | . | . | . | -71 | .
Cc1cc(Br)ccc1NC(=O)CNC(=O)Cn1ncc(Cl)c(Cl)c1=O | 3.7µM | . | . | . | -98 | 2.6µM
CCc1nnc(N/N=C/c2ccccc2Cl)n1N | ? | 11.2µM | . | 12.6µM | . | 15.8µM
O=C(CSCc1cc(=O)n2ccsc2n1)Nc1ccc(F)cc1 | . | . | . | . | . | .
CCN(CC)S(=O)(=O)c1ccc(N2CCOCC2)c(NC(=O)CC2OC(=O)c3ccccc32)c1 (stereo unspecified) | . | . | . | . | . | .
CCCCCCCC/C=C\CCCCCCCC(=O)NCCO | . | . | . | . | . | .
CC(=O)c1cccc(NC(=O)C2CCCN2S(=O)(=O)c2cccc3cccnc23)c1 (stereo unspecified) | . | . | . | . | . | .
COc1cccc(CNC(=O)C2CCCN(C(=O)c3ccc(Cl)cc3)C2)c1 (stereo unspecified) | .[9.24 µM] | . | . | . | . | .
C[C@@H]1CN([C@@H](C)CO)C(=O)CCCn2nncc2CO[C@H]1CN(C)Cc1ccc(Cl)c(Cl)c1 | . | . | / | . | . | .
O=C(Nc1ccc(F)cc1)C1CCCN1S(=O)(=O)c1ccc(Br)cc1 (stereo unspecified) | . | . | . | . | . | .
Cc1ccc(SC2=C(Sc3ccc(C)cc3)C(=O)c3ccccc3C2=O)cc1 | . | . | . | . | -73.8 | .
CC1=C(CC(=O)c2ccc(Cl)cc2)C(=O)c2ccccc2C1=O | ? | 13µM | . | 13µM | . | 11µM
COc1ccc([N+](=O)[O-])cc1NC(=O)CCNC(=O)Cn1ccc2ccccc2c1=O | . | . | . | . | . | .

From PubChem
